Laboratory results reported in PubChem BioAssay AID362 (NMMLSC, 2006).
Screen size: about 4,300 compounds; about 60 (1%) were called active. For the sample, actives were picked, then their nearest neighbours and some compounds at random. A number with no mark means an inactive call.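 Rule for the calls: active = inhibition of labelled peptide binding to the formyl peptide receptor of at least 65%; inactive = the rest.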

Each compound was assayed against fMet-Leu-Phe receptor (Homo sapiens) (UniProt P21462) (assay: small-molecule ligands of human FPR – U937-FPR cells, fMLFK-FITC, flow cytometry, primary screen (AID 362;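 for inhibition: plate controls were buffer control wells for no effect and unlabeled fMLFF blocking peptide for full effect; higher means less cell fluorescence so more probe displaced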)). Details: fMLFK-FITC displacement; active compounds read high, concentration not given here.
Chain of fMet-Leu-Phe receptor (Homo sapiens) (P21462 whole entry, looked up): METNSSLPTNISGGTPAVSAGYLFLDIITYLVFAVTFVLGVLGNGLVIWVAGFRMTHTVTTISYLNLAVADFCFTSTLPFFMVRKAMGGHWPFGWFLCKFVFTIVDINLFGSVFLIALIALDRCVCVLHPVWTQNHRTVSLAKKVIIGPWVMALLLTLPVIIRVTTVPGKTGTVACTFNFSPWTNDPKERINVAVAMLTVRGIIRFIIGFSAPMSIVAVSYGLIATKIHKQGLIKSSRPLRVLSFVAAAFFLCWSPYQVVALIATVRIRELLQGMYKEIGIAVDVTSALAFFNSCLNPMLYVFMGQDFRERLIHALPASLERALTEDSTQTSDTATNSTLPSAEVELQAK

Row | Structure (SMILES) | inhibition
1 | N#CC1=C(SCC(=O)Nc2ccc(F)cc2)NC(=O)C(C#N)C12CCCCC2 (stereo not drawn) | 15.5%
2 | O=c1c(Oc2ccccc2)c(C(F)(F)F)oc2cc(O)ccc12 | 46.2%
3 | CCCCCCc1cc2c3c(c(=O)oc2cc1OCC(=O)O)CCC3 | 74.7% (active)
4 | CCc1cc(=O)oc2cc(OCC(=O)OC)c(Cl)cc12 | inactive
5 | CC(=O)N1c2ccc(S(=O)(=O)N(CC(C)C)CC(C)C)cc2CC1C (stereo not drawn) | inactive
6 | CCCOC(=O)c1c(NC(=O)C2C3C=CC(C3)C2C(=O)O)sc2c1CCCC2 (stereo not drawn) | inactive
7 | COc1ccc(C2C(C(=O)OC3CCCCC3)=C(C)NC3=C2C(=O)CC(c2ccc(Cl)cc2)C3)cc1OC (stereo not drawn) | 77.5% (active)
8 | CC(C)Cn1cc(C(=O)N2CCN(C(=O)c3ccco3)CC2)c2c3ccccc3n(C)c2c1=O | 4%
9 | CCOC(=O)C(O)(c1ccc(N(CC)C(=O)c2cccc(F)c2)cc1)C(F)(F)F (stereo not drawn) | 27.9%
10 | CC1=C(C)C/S(=N\S(=O)(=O)c2ccccc2)N(S(=O)(=O)c2ccccc2)C1 (stereo not drawn) | 103% (active)
11 | COC(=O)c1c(-c2ccccc2)csc1NC(=O)C1CCCCC1C(=O)O (stereo not drawn) | inactive
12 | CCc1cc2c(=O)c(Oc3ccccc3)c(C(F)(F)F)oc2cc1OC(C)=O | 121% (active)
13 | CSc1nc(OCC(=O)c2ccc(Cl)cc2)c2c3c(sc2n1)CCCC3 | inactive
14 | CCCOC(=O)c1c(NC(=O)C2CCCCC2C(=O)O)sc2c1CCC2 (stereo not drawn) | 47.3%
15 | CCCc1cc2c(=O)c(-c3nc(C)cs3)c(C)oc2cc1OC(C)=O | 72.7% (active)
16 | COc1cc(C2C(C(=O)OC3CCCCC3)=C(C)NC3=C2C(=O)CC(C)(C)C3)cc(Cl)c1O (stereo not drawn) | 10.9%
17 | CC1(C)CC(=O)C(C(c2cccc(OCc3ccccc3)c2)C2C(=O)CC(C)(C)CC2=O)C(=O)C1 | 91.9% (active)
18 | CC(C)Cn1cc(C(=O)NCc2ccco2)c2c3ccccc3n(C)c2c1=O | inactive
19 | CCN(C(=O)c1ccc(F)cc1)c1ccc(C(O)(C(=O)OC)C(F)(F)F)cc1 (stereo not drawn) | inactive
20 | COc1ccc(C(=O)COC(=O)C(CC(C)C)N2C(=O)c3ccccc3C2=O)cc1 (stereo not drawn) | inactive

Row | Structure (SMILES) | inhibition
21 | COC(=O)C1C(=O)C2=C(CC1C)NC(C)=C(C(=O)OCCOC(C)C)C2c1ccc(OC)cc1 (stereo not drawn) | 76.1% (active)
22 | COc1ccc(C(C2C(=O)CC(C)(C)CC2=O)C2C(=O)CC(C)(C)CC2=O)cc1COCC(F)(F)F | 34.1%
23 | CCCCCCc1cc2c3c(c(=O)oc2cc1OCC(C)=O)CCC3 | 5.4%
24 | COc1cccc(C(=O)Oc2ccc(C3C4=C(CC(C)(C)CC4=O)OC4=C3C(=O)CC(C)(C)C4)cc2OC)c1 | inactive
25 | CCCCOc1cc(OCCCC)c2c3c(c(=O)oc2c1)CCCC3 | inactive
26 | CCOC(=O)c1cnc2ccc(OC)cc2c1NC1CCCCC1 | 99.3% (active)
27 | CCOC(=O)c1cc2c(=O)n3ccccc3nc2n(CC(C)C)c1=NC(=O)c1ccc(C(F)(F)F)cc1 | inactive
28 | COc1ccc(CNC(=O)CCCCCn2c(SCC(=O)NCC3CCCO3)nc3cc4c(cc3c2=O)OCO4)cc1 (stereo not drawn) | 2.8%
29 | O=C(CCCN1C(=O)c2cccc3cccc(c23)C1=O)N1CCC(CN2C(=O)c3cccc4cccc(c34)C2=O)CC1 | inactive
30 | CC1=C(C(=O)OC2CCCCC2)C(c2cccc(O)c2)C2=C(CC(C)(C)CC2=O)N1 (stereo not drawn) | 20.5%
31 | CCCc1cc2c(=O)c(-c3cc4ccccc4o3)coc2cc1OC(C)=O | 33.7%
32 | COc1ccc(Oc2c(C(F)(F)F)oc3cc(OC(C)C(=O)OCCC(C)C)ccc3c2=O)cc1 (stereo not drawn) | 8%
33 | CC(c1ccccc1)N1C(=O)/C(=C/c2c(N3CCCCC3)nc3ccccn3c2=O)SC1=S (stereo not drawn) | inactive
34 | CC1(C)CC(=O)C2=C(C1)c1c(ccc3ccccc13)NC2c1cc([N+](=O)[O-])ccc1N1CCOCC1 (stereo not drawn) | 71.9% (active)
35 | CCCCCOC(=O)c1cccc(N2C(=O)C3C4CCC(C4)C3C2=O)c1 (stereo not drawn) | inactive
36 | CC(C)C(C(=O)O)N1C(=O)c2cccc([N+](=O)[O-])c2C1=O (stereo not drawn) | 17.7%
37 | CC(C)C(C(=O)O)n1c(O)c(C2=c3cc(Br)ccc3=NC2=O)sc1=S (stereo not drawn) | 95.3% (active)
38 | CC(C)(C)c1cc(NS(=O)(=O)c2ccccc2[N+](=O)[O-])cc(C(C)(C)C)c1O | 9.2%
39 | CCOc1cc2oc(C(F)(F)F)c(Oc3ccccc3)c(=O)c2cc1CC | 27.9%
40 | COc1ccc(/C=C2/CCCC3=C2OC(N)=C(C#N)C3c2ccc(OC)c(OC)c2)cc1OC (stereo not drawn) | inactive

Row | Structure (SMILES) | inhibition
41 | CCOC(=O)c1c(-c2ccc(OC)cc2)csc1NC(=O)C1CCCCC1C(=O)O (stereo not drawn) | 3%
42 | COc1cc(C2C3=C(CC(C)(C)CC3=O)OC3=C2C(=O)CC(C)(C)C3)ccc1OC(=O)c1cccc(C)c1 | 12.3%
43 | COc1ccc(C2/C(=C(/O)c3ccc(C)cc3)C(=O)C(=O)N2CC(C)C)c(OC)c1 (stereo not drawn) | 52.9%
44 | CCCCc1cc(=O)oc2cc(OCC(=O)OCC)c(Cl)cc12 | inactive
45 | CCOC(=O)C1=C(C)NC2=C(C(=O)C(C(=O)OC)C(C)C2)C1c1ccc(N(C)C)cc1 (stereo not drawn) | 10%
46 | Cc1sc(NC(=O)C2C3CCC(C3)C2C(=O)O)c(C(N)=O)c1-c1ccc(C(C)(C)C)cc1 (stereo not drawn) | 82% (active)
47 | CCN(CC)CCOC(=O)NCC1CC(C(C)=O)C1(C)C (stereo not drawn) | 8.3%
48 | Cc1sc(NC(=O)C2CCCCC2C(=O)O)c(C(N)=O)c1-c1ccc(C(C)(C)C)cc1 (stereo not drawn) | 70.2% (active)
49 | CCOc1ccccc1C(=O)NC1(C(F)(F)F)C(=O)Nc2c1c(=O)[nH]c(=O)n2-c1ccc(C)cc1 (stereo not drawn) | 65.3% (active)
50 | Cc1cc(NC(=O)C2CCCCC2C(=O)O)nn1Cc1ccc(Cl)cc1 (stereo not drawn) | 3%
51 | COc1ccc(C2/C(=C(/O)c3ccc(Cl)cc3)C(=O)C(=O)N2CC(C)C)c(OC)c1 (stereo not drawn) | 31.1%
52 | CCOc1cc(C2C3=C(CC(C)(C)CC3=O)OC3=C2C(=O)CC(C)(C)C3)ccc1OC(=O)c1cccc(C)c1 | inactive
53 | CCSCCOC(=O)C1=C(C)NC2=C(C(=O)C(C(=O)OC)C(C)C2)C1c1c(F)cccc1Cl (stereo not drawn) | inactive
54 | CCCOC(=O)C1=C(C)NC2=C(C(=O)C(C(=O)OC)C(C)C2)C1c1ccc(N(C)C)cc1 (stereo not drawn) | 23.6%
55 | COc1cc(C(C2C(=O)CC(C)(C)CC2=O)C2C(=O)CC(C)(C)CC2=O)ccc1O | 19.2%
56 | CC(=O)Oc1ccc(C2Nc3c(C(=O)O)ccc([N+](=O)[O-])c3C3C=CCC32)cc1 (stereo not drawn) | inactive
57 | CCCOC(=O)c1c(NC(=O)C2CCCCC2C(=O)O)sc(C)c1C (stereo not drawn) | 35.7%
58 | CCOc1cc(C2C(C(=O)OC3CCCC3)=C(C)NC3=C2C(=O)C(C(=O)OC)C(C)C3)ccc1O (stereo not drawn) | 15.5%
